Anthrax LF prot: blocks Bacillus anthracis lethal factor protease. 0.12% of 360,000 active. multiplex microsphere protease cleavage assay, LF. P15917. AID 588501. inhibition, % at 10 µM; also: plate controls were buffer without enzyme for full effect and enzyme alone for no effect
3CLpro inhibitor: SARS-CoV 3CLpro protease inhibition; recombinant SARS-CoV 3CLpro, quenched FRET peptide cleavage; 0.14% of 290,000 active; P0C6X7; inhibition, % at 6 µM; in the data active = inhibition above about 12%
Bead autofluor: counter-screen for toxin protease inhibitors: compound fluorescence. 3.1% of 360,000 active. fluorescence intensity (no concentration beside the values). AID 624483. compound autofluorescence counterscreen, microsphere flow cytometry; stronger effect = higher value; in the data active = fluorescence intensity above about 16000; inconclusive = no clear call, values can overlap the other calls
BoNT-A LC inh2: BoNT A light chain protease inhibition | AID 588499 | 0.17% of 360,000 active | inhibition, % at 10 µM | multiplex microsphere protease substrate cleavage, flow cytometry; also: plate controls were buffer without enzyme for full effect and enzyme alone for no effect
BoNT F protease: inhibitors of Botulinum neurotoxin F light chain protease; AID 588497; 0.22% of 360,000 active; inhibition, % at 10 µM; Multiplex microsphere protease cleavage assay, flow cytometry; in the data active = inhibition above about 35%, passing the limit was not always enough; inconclusive = no clear call, values can overlap the other calls; also: plate controls were buffer without enzyme for full effect and enzyme alone for no effect
* marks the source's active call; other numbers are inactive results. The list is not random: actives were taken first. Their share in the collection is about 3.5%. Rule as the data show it, unless noted: active = inhibition above about 30%; inconclusive = no clear call, values can overlap the other calls; inactive = below that.

`Cc1ccc(-c2nnn(Cc3nc4ccccc4s3)n2)cc1` gave Anthrax LF prot 2.0, 3CLpro inhibitor -4.2, Bead autofluor 21007*, BoNT-A LC inh2 4.6 and BoNT F protease 4.1.
Brc1ccc(-c2nnc3sc(CN4CCc5ccccc5C4)cn23)cc1 was read as Anthrax LF prot 4.8, Bead autofluor 4982, BoNT-A LC inh2 -1.4 and BoNT F protease -4.0.
COc1ccc(C(=O)Nc2ccccc2C(=O)NCCCn2ccnc2)cc1 was read as Anthrax LF prot -0.8, 3CLpro inhibitor -4.5, Bead autofluor 2182, BoNT-A LC inh2 -0.4 and BoNT F protease -0.5.
C#CCOC(=O)c1csc2nnsc12 was read as Anthrax LF prot -3.0, 3CLpro inhibitor -0.8, Bead autofluor 21747*, BoNT-A LC inh2 inconclusive and BoNT F protease 2.0.
For COc1ccccc1NC(=S)NN1CCN(C)CC1 the results were Anthrax LF prot -0.9, 3CLpro inhibitor -4.7, Bead autofluor 2508, BoNT-A LC inh2 -0.8 and BoNT F protease -4.4.
Screening CCOC(=O)C1CCN(C(=O)c2sc3ncnc(N4CCC(C)CC4)c3c2C)CC1 returned Anthrax LF prot -2.2, 3CLpro inhibitor -1.7, Bead autofluor 16307*, BoNT-A LC inh2 inconclusive and BoNT F protease 1.9.
Screening Cc1ccc(N2CC(C(N)=O)CC2=O)cc1 (centres undefined) returned Anthrax LF prot 4.0, 3CLpro inhibitor -1.1, Bead autofluor 18778*, BoNT-A LC inh2 inconclusive and BoNT F protease 3.9.
For COc1ccc(C(=O)NCC(c2ccco2)N2CCc3ccccc32)cc1 (centres undefined) the results were Anthrax LF prot -2.0, Bead autofluor inconclusive, BoNT-A LC inh2 -2.9 and BoNT F protease inconclusive.
Screening O=C(CSc1nnc(Cc2cccs2)n1Cc1ccco1)Nc1cccc(Cl)c1 returned Anthrax LF prot -5.0, 3CLpro inhibitor -0.5, Bead autofluor 22807*, BoNT-A LC inh2 -0.9 and BoNT F protease -0.5.
Screening CCOc1ccc2ccccc2c1C(=O)N1CCN(c2ccccc2)CC1 returned Anthrax LF prot 1.2, 3CLpro inhibitor 5.5, Bead autofluor 21404*, BoNT-A LC inh2 5.6 and BoNT F protease 5.8.
Screening CCOc1ccc(-c2c[n+](=O)c3c(n2[O-])CCCC3)c(OCC)c1 returned Anthrax LF prot -0.1, 3CLpro inhibitor 2.3, Bead autofluor 19889*, BoNT-A LC inh2 -0.9 and BoNT F protease -5.7.
NC(=O)c1cc(S(=O)(=O)NC2CCCCC2)co1 was read as Anthrax LF prot -2.2, 3CLpro inhibitor -0.2, Bead autofluor 22647*, BoNT-A LC inh2 inconclusive and BoNT F protease -2.6.
For Cc1cc(C)n(CC(O)COCc2ccco2)n1 (centres undefined) the results were Anthrax LF prot -2.1, 3CLpro inhibitor -1.5, Bead autofluor 23131*, BoNT-A LC inh2 inconclusive and BoNT F protease -1.5.
For Cc1cccc2cc(C(c3nnnn3Cc3ccccc3)N3CCN(c4ccccc4)CC3)c(=O)[nH]c12 (centres undefined) the results were Anthrax LF prot -3.4, 3CLpro inhibitor -2.8, Bead autofluor 18218*, BoNT-A LC inh2 -3.6 and BoNT F protease -8.1.
`CCOC(=O)c1c(C)n(C)c2ccc(OCC(O)Cn3nc(C)cc3C)cc12` (centres undefined) gave Anthrax LF prot -4.9, 3CLpro inhibitor 7.4, Bead autofluor 16244*, BoNT-A LC inh2 -0.2 and BoNT F protease -3.4.
For CC1CCN(CC(=O)NCc2ccccc2)CC1 the results were Anthrax LF prot 0.1, 3CLpro inhibitor -1.2, Bead autofluor 22476*, BoNT-A LC inh2 -0.2 and BoNT F protease -0.9.
For Cc1ccc(OC(=O)c2ccncc2)c(C)c1 the results were Anthrax LF prot -12.8, 3CLpro inhibitor 3.0, Bead autofluor 3621, BoNT-A LC inh2 -0.3 and BoNT F protease 46.6*.
Screening c1ccc2nc(-c3ccc(-n4ccnc4)cc3)ccc2c1 returned Anthrax LF prot 11.4, 3CLpro inhibitor -2.4, Bead autofluor 3433, BoNT-A LC inh2 -0.1 and BoNT F protease -5.8.
CCn1c(COc2ccc(C)cc2)nnc1SCc1nc2ccccc2[nH]1 was read as Anthrax LF prot -5.8, 3CLpro inhibitor -5.5, Bead autofluor 19776*, BoNT-A LC inh2 -1.0 and BoNT F protease -1.1.
Screening O=C(N/N=C/c1ccc(Br)s1)c1ccco1 returned Anthrax LF prot -1.5, 3CLpro inhibitor 6.7, Bead autofluor 4727, BoNT-A LC inh2 -1.1 and BoNT F protease inconclusive.

Bioassay records deposited in PubChem by several laboratories.
